Assay outcomes from PubChem.
Pf growth 96h – P. falciparum growth inhibition at 96 hours; P. falciparum luciferase reporter growth, 96 h; Potency, µM (doses to about 28.7 µM), without a hit: at the top dose activity change, negative = inhibition, hits mostly inhibitors; actives 6.9% (n = 320,000); AID 504834; further: potency means the concentration at half of the fitted maximal effect
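Readout is luminescence from an integrated firefly luciferase in P. falciparum. Red cells, 2% hematocrit and 0.05% parasitemia final, were cultured with compound through two parasite generations (96 hours) at 37 C, 5% CO2.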
HCV inh – HCV inhibition | Huh7.5.1 HCVcc-Cre infection, luciferase reporter, 44 h | actives 3.4% (n = 340,000) | AID 651820 | Potency, µM (titrated, usually from 41.8 µM), inactives show at the top dose activity change, negative = inhibition, usual class: inhibitors; further: potency means the concentration at half of the fitted maximal effect
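After 44 h co-culture of compound, cells and HCVcc-Cre (~0.5 moi), substrate is added for 15 min at room temperature and luciferase measured over 15 sec. Cells were seeded at 1,000/well and pre-cultured 4 h.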
Marburg entry inh – blocks Marburg virus binding to or entry into cells | Potency, µM (series often up to 37.8 µM), for inactives: top-dose activity change, negative = inhibition, hits mostly inhibitors | actives 1.8% (n = 300,000) | Marburg virus pseudotyped entry inhibition, cell reporter | AID 540276; calls by dose curve; tested in HEK293 cells; further: potency means the concentration at half of the fitted maximal effect
LASV entry inh – blocks Lassa virus binding to or entry into cells | Lassa virus pseudotype entry inhibition, cell reporter | Potency, µM (highest dose often 37.9 µM), inactives show at the highest dose activity change, negative = inhibition, most hits filed as inhibitors | actives 1.2% (n = 300,000) | AID 540256; calls by dose curve; tested in HEK293 cells; further: potency means the concentration at half of the fitted maximal effect; nearly all actives have a fitted effect of over 50% in size
HCMV antiviral – blocks human cytomegalovirus replication | HFF cells, HCMV-luciferase reporter, 72 h; hits give low values | activity change, negative = inhibition, % at 57.5 µM | actives 4.5% (n = 410,000) | AID 1259415; in the data active means activity change below about -60%; inconclusive means no clear call, values can overlap the other calls; inactive means above about -39%
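Human foreskin fibroblasts infected with luciferase-reporter HCMV at MOI 1 PFU/cell, compounds at two doses. Luciferase measured 72 h post infection; normalized to buffer-only basal and Salinomycin (10uM) controls.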
Pf growth 48h – P. falciparum growth inhibition at 48 hours (one generation). actives 5.9% (n = 310,000). P. falciparum luciferase growth in erythrocytes, 48 h. AID 504832. Potency, µM (doses to about 28.7 µM), inactives show top-dose activity change, negative = inhibition, actives largely listed as inhibitors; further: potency means the concentration at half of the fitted maximal effect
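Erythrocytes infected with P. falciparum carrying an integrated firefly luciferase reporter (2% hematocrit, 0.1% parasitemia final) were exposed to compounds in RPMI 1640 with 0.5% Albumax at 37 C, 5% CO2. Growth inhibition was scored as reduced luminescence.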
* hit, by the source's call; ! = a repeat was not active; [ ] = dose if it differs, or a comment. Sampled rows, rich in hits. Any-hit rate of the full collection: about 14%. Unless noted, the call rests on the fitted dose curve; in most records, active means well fitted inhibition curve with a large enough effect; inconclusive means small, poorly fitted or top-dose-only effect, or another doubt; inactive means no such curve, though single readings can be large or run the other way. On the % scale 0 is the no-effect control and ±100 the full control effect.

What do the screens show for `CCCN(CCC)CCCNC(=S)Nc1ccc2nc(N3CCN(C)CC3)cc(C)c2c1`?
Pf growth 96h: inconclusive; HCV inh: 13µM*; HCMV antiviral: -36; Pf growth 48h: -54%

How did CCn1c(SCC(=O)NNC(=O)c2ccccc2)nnc1-c1ccncc1 do in these assays?
Pf growth 96h: inconclusive; HCV inh: 9%; Marburg entry inh: 10%; LASV entry inh: -10%; HCMV antiviral: -6; Pf growth 48h: -3%

How did O=C(Cn1c(=O)c2cccn2c2ccccc21)Nc1cc(F)ccc1F do in these assays?
Pf growth 96h: -21%; HCV inh: 11µM*; LASV entry inh: inconclusive; HCMV antiviral: 4; Pf growth 48h: -3%

Results for COc1ccc(/C=N/NC(=O)COc2cccc3ccccc23)c(C(=O)O)c1OC ?
Pf growth 96h: inconclusive; HCV inh: 0%; Marburg entry inh: inconclusive; LASV entry inh: 0%; HCMV antiviral: 54; Pf growth 48h: -4%

What do the screens show for `CCOc1ccc(NC(=O)CSc2nnc(C3CC3)n2C)cc1`?
Pf growth 96h: 2.1µM*; HCV inh: -2%; Marburg entry inh: 6%; LASV entry inh: 12%; HCMV antiviral: 2; Pf growth 48h: -3%

How did N#Cc1c(N2CCCC(O)C2)nc(N)c2c(N)nc3c(c12)CC(=O)N3C12CC3CC(CC(C3)C1)C2 (stereo not drawn) do in these assays?
Pf growth 96h: 0.21µM*; HCV inh: 4µM*; Marburg entry inh: inconclusive; LASV entry inh: 8.2µM*; HCMV antiviral: 70; Pf growth 48h: inconclusive

Results for CC[C@@]1(C(=O)OC)N[C@H](CN(C)C(=O)COc2ccccc2)[C@@H]2C(=O)N(Cc3ccccc3)C(=O)[C@@H]21 ?
HCV inh: inconclusive; HCMV antiviral: -21

How did CCCN1C=CC(=C/C=C(\C#N)C(=O)OCC)C=C1 do in these assays?
Pf growth 96h: 107%; Marburg entry inh: 1%; Pf growth 48h: 93%

How did Fc1ccc(CNC(=S)Nc2ccc(Cl)cc2Cl)cc1 do in these assays?
Pf growth 96h: -11%; HCV inh: 10%; Marburg entry inh: -7%; LASV entry inh: inconclusive; HCMV antiviral: inconclusive; Pf growth 48h: inconclusive

How did Cc1ccc(C)c(C(=O)COc2ccc(C)nc2[N+](=O)[O-])c1 do in these assays?
Pf growth 96h: inconclusive; HCV inh: -2%; Marburg entry inh: inconclusive; LASV entry inh: 8%; HCMV antiviral: 43

Results for CCN(CC(=O)Nc1ccc2c(c1)OCCO2)C(=O)C(C)Oc1ccc(F)cc1 (stereo not drawn) ?
HCV inh: -15%; Marburg entry inh: -6%[46.1 µM]; LASV entry inh: 12%; HCMV antiviral: -14

What do the screens show for `CC(C)c1ccc(CN(C)C(=O)c2ccc(S(=O)(=O)NCc3ccco3)cc2)cc1`?
Pf growth 96h: inconclusive; HCV inh: 6.3µM*; HCMV antiviral: inconclusive; Pf growth 48h: 9%

What do the screens show for `COc1ccccc1CNc1ncc(-c2ccc(F)cc2)n1C`?
Pf growth 96h: inconclusive; HCV inh: -10%; HCMV antiviral: -14; Pf growth 48h: inconclusive

How did Cn1nc([N+](=O)[O-])nc1Oc1ccccc1F do in these assays?
Pf growth 96h: 13µM*; HCV inh: 29%; Marburg entry inh: -10%[46.1 µM]; LASV entry inh: inconclusive; HCMV antiviral: 0; Pf growth 48h: -1%

What do the screens show for `CCOP(=O)(OCC)c1cccc(OP(=O)(c2cccc([N+](=O)[O-])c2)c2cccc([N+](=O)[O-])c2)c1`?
Pf growth 96h: 126%; HCV inh: 18%; Marburg entry inh: 1%[46.1 µM]; LASV entry inh: -12%; HCMV antiviral: 64; Pf growth 48h: 1%

Results for CC[n+]1ccc(/C=C/c2c[nH]c3ccccc23)cc1 ?
Pf growth 96h: inconclusive; HCV inh: 2.8µM*; HCMV antiviral: -94*; Pf growth 48h: 0.52µM*

How did CCOc1ccc(-c2nc(CSCC(=O)NCC3CCCO3)c(C)o2)cc1 (stereo not drawn) do in these assays?
Pf growth 96h: 13µM*; HCV inh: -18%; Marburg entry inh: -10%[46.1 µM]; LASV entry inh: -18%[46.1 µM]; HCMV antiviral: -9; Pf growth 48h: 43%

How did COc1ccccc1C(CCNCc1ccccc1)c1ccc(OC(C)C)cc1 (stereo not drawn) do in these assays?
Pf growth 96h: inconclusive; HCV inh: inconclusive; HCMV antiviral: -102*; Pf growth 48h: inconclusive

What do the screens show for `COC(=O)C1(C)C2CC(C)C(c3ccccc32)N1C(=O)C(F)(F)F` (stereo not drawn)?
Marburg entry inh: -9%[14.2 µM]; LASV entry inh: inconclusive

How did CCOC(=O)CCc1c(C)c2cc3c(c(C)c2oc1=O)OCN(CCc1ccccc1OC)C3 do in these assays?
Marburg entry inh: -8%[46.1 µM]; LASV entry inh: 1%[46.1 µM]; HCMV antiviral: -6

What do the screens show for `S=C(NCc1ccccc1)NCc1cccc(Cl)c1`?
Pf growth 96h: 3.7µM*; HCV inh: -22%; Marburg entry inh: -7%[46.1 µM]; LASV entry inh: -18%[46.1 µM]; HCMV antiviral: inconclusive; Pf growth 48h: 9%

Results for CCOC(=O)c1c(-c2ccc(C)o2)csc1NC(=O)CSc1ncn[nH]1 ?
Pf growth 96h: 15µM*; HCV inh: inconclusive; Marburg entry inh: 0%; LASV entry inh: 15%; HCMV antiviral: -9

What do the screens show for `Cc1ccc(Sc2ncccc2C(=O)O)cc1`?
Pf growth 96h: 4%; HCV inh: 15%; Marburg entry inh: inconclusive; LASV entry inh: 8%; HCMV antiviral: 23; Pf growth 48h: 14%

What do the screens show for `O=C(C1COc2ccccc2O1)N1CCN(c2nc3c(F)cccc3s2)CC1` (stereo not drawn)?
LASV entry inh: 2%[46.1 µM]; HCMV antiviral: -35

Results for COC(=O)CCC(=O)OC1(C)C(=O)C=C2C=C(C3CC3)N(c3ccccc3)C=C2C1=O (stereo not drawn) ?
Pf growth 96h: inconclusive; HCV inh: 10%[8.37 µM]; HCMV antiviral: -17; Pf growth 48h: inconclusive

What do the screens show for `O=C(O)CCCc1ccc(N(CCCl)CCCl)cc1`?
Pf growth 96h: inconclusive; HCV inh: -15%[8.37 µM]; Marburg entry inh: 3.2µM*!; LASV entry inh: -29%; HCMV antiviral: 1; Pf growth 48h: inconclusive

How did COc1cccc(CSC(C(=O)O)c2ccccc2)c1 (stereo not drawn) do in these assays?
HCMV antiviral: 3

How did Cc1cc(N2CCCCC2)n2nc(C)c(-c3ccccc3)c2n1 do in these assays?
Pf growth 96h: inconclusive; HCV inh: 1.6µM*; Marburg entry inh: -20%; LASV entry inh: inconclusive; HCMV antiviral: -15; Pf growth 48h: inconclusive

What do the screens show for `Cc1noc2nc(-c3cccs3)cc(-c3nnc4n3CCCCC4)c12`?
Pf growth 96h: 12µM*; Marburg entry inh: -1%; Pf growth 48h: 16%

Results for O=C(CCc1ccccc1)NNC(=S)NC(=O)c1ccccc1 ?
Pf growth 96h: inconclusive; HCV inh: -2%; Marburg entry inh: inconclusive; LASV entry inh: -25%; HCMV antiviral: -101*; Pf growth 48h: inconclusive

What do the screens show for `CC(C)Cn1c(SCC#N)nc2ccccc2c1=O`?
Pf growth 96h: 18%; HCV inh: -13%; Marburg entry inh: -20%; LASV entry inh: 1%; HCMV antiviral: -101*; Pf growth 48h: -15%
